# RORg inh: inhibitors of mouse ROR gamma transcriptional activity. Drosophila S2 Gal4-RORgamma UAS-luciferase reporter, 20 h. hit rate 5.4% among 310,000. Potency, µM (titrated, usually from 53.6 µM), hits mostly inhibitors. P51450; also: nearly all actives have a fitted effect of over 60% in size
# Target sequence (P51450 whole entry, looked up, the tested form may be a part): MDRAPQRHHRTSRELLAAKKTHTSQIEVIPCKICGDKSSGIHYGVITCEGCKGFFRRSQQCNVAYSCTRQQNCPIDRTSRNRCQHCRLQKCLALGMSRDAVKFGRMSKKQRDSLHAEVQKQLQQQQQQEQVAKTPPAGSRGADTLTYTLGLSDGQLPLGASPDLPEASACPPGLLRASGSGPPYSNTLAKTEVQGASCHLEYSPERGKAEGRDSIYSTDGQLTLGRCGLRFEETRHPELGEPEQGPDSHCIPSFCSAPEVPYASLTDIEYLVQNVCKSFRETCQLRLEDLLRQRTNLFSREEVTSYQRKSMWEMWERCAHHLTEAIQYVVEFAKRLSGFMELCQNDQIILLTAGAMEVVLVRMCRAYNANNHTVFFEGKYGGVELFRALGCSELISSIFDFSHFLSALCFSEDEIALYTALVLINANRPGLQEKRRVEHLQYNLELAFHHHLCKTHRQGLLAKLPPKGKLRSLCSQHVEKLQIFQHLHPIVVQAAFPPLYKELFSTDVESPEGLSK
#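 Using a luciferase readout, inhibitors were identified by reduced reporter activity in Drosophila cells coexpressing a copper-inducible Gal4–ROR gamma fusion and UAS-driven Photinus luciferase, incubated 20 hr after 700 uM copper sulfate.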
# Gal4-VP16 FLuc: Gal4-VP16 reporter inhibition counter-screen; Potency, µM (highest dose often 53.6 µM), most hits filed as inhibitors; Drosophila S2 Gal4-VP16 UAS-luciferase, luminescence, 20 h; hit rate 3.5% among 310,000;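 also: Gal4-VP16 expression switched on by copper sulfate through the metallothionein promoter; nearly all actives have a fitted effect of over 50% in size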
# TDP1 cell noCPT: qHTS for Inhibitors of human tyrosyl-DNA phosphodiesterase 1 (TDP1): qHTS in cells in absence of CPT | DT40 Tdp1-/- hTDP1 cells, no CPT, ATP luminescence, 48 h | Potency, µM (doses to about 46.2 µM), actives largely listed as inhibitors | hit rate 15% among 420,000; also: nearly all actives have a fitted effect of over 55% in size
#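 DT40 Tdp1-/-;hTDP1 cells, no CPT (DMSO vehicle only), 400 cells/well; compounds pin-transferred; ≥48 hr, 37 °C; CellTiter-Glo 30 min RT dark, luminescence read.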
# IL-1B inflam inh: blocks inflammasome-driven IL-1 beta release | AID 743279 | THP-1 LPS/ATP IL-1B secretion, AlphaLISA, 16 h; stronger effect = lower value | activity change, % at 57.5 µM | hit rate 4.7% among 360,000; in the data active = activity change below about -50%; inconclusive = mostly about -30% to -49%
#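 THP-1 cells pretreated 1 hr with compounds (up to 57.5 uM final), then stimulated with LPS (250 ng/mL final) plus ATP (1.25 mM final); secreted IL-1B measured by AlphaLISA after 16 hr, decreased signal indicating inhibition.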
# ELG1 DNA repair: ELG1-dependent DNA repair inhibition; Potency, µM (doses to about 46.1 µM), actives largely listed as inhibitors; HEK293T ELG1-luciferase reporter, luminescence, 16 h; DNA damage induced by 5-fluorouridine; hit rate 2.3% among 330,000; also: nearly all actives have a fitted effect of over 55% in size
#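 Quantitative HTS, concentration-response format. 2,000 cells/well co-treated with 5-fluorouridine and compound, 16 hr in 5% CO2 at 37 °C; ONE-Glo luminescence read after 30 min.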
# TDP1 cell CPT: DT40-hTDP1 cell growth loss with CPT. chicken DT40 Tdp1-/-;hTDP1 cells + 20 nM CPT, ATP luminescence, 48 h. Potency, µM (highest dose often 46.2 µM), usual class: inhibitors. hit rate 12% among 420,000. AID 686979; also: nearly all actives have a fitted effect of over 55% in size
#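 Chicken DT40 Tdp1-/- cells complemented with human TDP1, 400 cells/well, exposed to compounds plus 20 nM camptothecin for at least 48 h at 37 C; viability read as ATP content by CellTiter-Glo luminescence.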
# Numbers stand for hits; – = inactive; ? = inconclusive; · = no result given; [ ] = another dose, or the depositor's remark. Hits are enriched below; roughly 21% of the tested compounds scored in any of these assays. Unless noted, calls follow the shape of the dose curve; as a rule, active = well fitted curve in the direction sought with a large enough effect; inconclusive = small, poorly fitted or top-dose-only effect, or another doubt; inactive = no such curve, though single readings can be large; an effect the other way counts as inactive or inconclusive.
SMILES,RORg inh,Gal4-VP16 FLuc,TDP1 cell noCPT,IL-1B inflam inh,ELG1 DNA repair,TDP1 cell CPT
CN1CCN(c2oc(-c3ccccc3)nc2S(=O)(=O)c2ccccc2)CC1,·,·,–,–,–,–
C[C@H](NC(=O)c1nc[nH]c1C(=O)NCc1ccc(CNC(=O)OC(C)(C)C)cc1)C(=O)OC(C)(C)C,?,–,16µM,–,8.2µM,18µM
Oc1ccccc1/C=N/Nc1ccnc(SCc2ccccc2)n1,0.35µM,0.32µM,0.082µM,–,–,0.065µM
Clc1ccc(CN2CCN(c3ncnc4sc5c(c34)CCCC5)CC2)cc1Cl,·,·,23µM,·,·,21µM
COc1ccccc1S(=O)(=O)Cc1ccc(C(=O)NCc2cccs2)o1,–,–,?,–,–,–
Cc1ccc2[nH]c(CSc3nnc(NC(=O)c4ccccc4F)s3)cc(=O)c2c1,·,·,10.3µM,·,·,10.3µM
CCN(CC)S(=O)(=O)c1ccc(N2CCOCC2)c(NC(=O)COc2ccccc2C#N)c1,–,–,–,–,9.2µM,?
O=C1/C(=C\c2cccs2)SC(=S)N1C1CCS(=O)(=O)C1 (stereo not drawn),?,–,?,?,–,?
CC(O)CCCCn1c(=O)c2c(ncn2C)n(C)c1=O (stereo not drawn),–,–,–,·,·,–
COc1ccc(-n2c(SCC(=O)Nc3ccc(C)cc3)nc(O)c(Cc3ccccc3)c2=O)cc1,·,·,–,–,–,–
O=C(Nc1ccc(O)c2c(=O)cc(-c3ccccc3Cl)oc12)c1ccc(Br)cc1,–,–,·,·,·,·
C[C@H](NC(=O)c1nc[nH]c1C(=O)NCCCCCN)C(=O)OC(C)(C)C,·,·,–,–,–,–
Cc1c(Cl)ccc2sc(N3CCN(C(=O)c4ccco4)CC3)nc12,·,·,12µM,·,·,15µM
CCN(CC)C(=O)Cn1c(=O)n(Cc2ccc(C(=O)NCCCOC)cc2)c(=O)c2ccccc21,·,·,–,·,·,–
COCCCNC(=O)Cn1cc2c(n1)CCC(C)C2 (stereo not drawn),–,–,–,–,–,–
Fc1ccc(Nc2nc(N3CCOCC3)c3ccccc3n2)cc1,–,–,23µM,-78,?,?
CCCC(C(=O)NCCC(C)C)N(Cc1ccccc1Cl)C(=O)c1snc(C(N)=O)c1N (stereo not drawn),–,–,?,–,?,?
Cc1ccc(S(=O)(=O)N2C[C@H]3N(C(=O)OC(C)C)N(C(=O)OC(C)C)C[C@H](OC(=O)NCc4ccco4)[C@@]3(O)C2)cc1,·,·,23µM,–,·,?
C=C(C)C(O)/C=C/c1cccc(OC)c1 (stereo not drawn),?,–[10 µM],·,·,·,·
O=C(CCl)NC(Cc1ccccc1)C(=O)OCC(=O)c1ccc(-c2ccccc2)cc1 (stereo not drawn),·,·,?,-86,·,?
O=C(NNC(=S)Nc1ccccc1Cl)c1ccncc1,–,–,–,–,?,–
CC(Sc1nnc2c(n1)[nH]c1ccccc12)C(=O)N(C)C1CCCCC1 (stereo not drawn),?,?,21µM,-56,?,26µM
Cc1ccc(Nc2c(O)nc[nH]c2=O)cc1,·,·,–,–,·,–
O=[N+]([O-])c1ccc(NC(=S)NCCc2ccc(Cl)cc2)cc1,0.63µM,3.5µM,5.2µM,-55,–,2.3µM
CC(=O)NC1=C(C#N)CCC1,·,·,–,·,·,–
SMILES,RORg inh,Gal4-VP16 FLuc,TDP1 cell noCPT,IL-1B inflam inh,ELG1 DNA repair,TDP1 cell CPT
Cc1c(C(=O)O)[nH]c2c1C(=O)CC(c1ccccc1)C2 (stereo not drawn),–,–,–,–,–,–
CC(=O)c1cccc(S(=O)(=O)N2CCC(c3nc4ccccc4[nH]3)CC2)c1,?,–,–,–,–,–
O=C(c1cnc(N2CCOCC2)c2ccccc12)N1CCN(c2ccc(F)cc2)CC1,·,·,?,·,·,14.6µM
Cn1nnc(NC(=S)NC(=O)c2cccs2)n1,8.9µM,13µM,?,–,–,?
CCN(CC)C(=O)c1cccc(-c2csc(C(NC(C)=O)c3cccc(OC)c3)n2)c1 (stereo not drawn),·,·,?,–,·,?
CCOc1ccc(-c2cc(CCCC(=O)NCc3ccc(C)cc3)no2)cc1,1.26µM,?,–,–,?,–
Cc1onc(-c2ccccc2)c1C(=O)OCC(=O)Nc1cccc(Cl)c1,·,·,?,–,13µM,?
Cc1ccn2c(Nc3ccccc3C)c(-c3cccnc3)nc2c1,–,–,?,–,–,16µM
CC(=O)OC1C(=O)N(Cc2ccccc2)C1c1ccc(C)cc1 (stereo not drawn),·,·,?,–,·,?
COc1ccc(NS(=O)(=O)c2cc(-c3cnc(C4CC4)o3)ccc2C)cc1,–,–,4.61µM,–,–,6.51µM
O=S(=O)(c1ccc(F)cc1)N1CCN(CCOc2ccccc2)CC1,·,·,–,–,?,–
COc1cccc(/C=N\NC(C)=O)c1OC/C=C/c1ccccc1,8.91µM,11.2µM,?,–,20.6µM,?
COC(=O)[C@]1(Cc2ccccc2)N[C@H](CN(C)S(=O)(=O)c2ccc(C(C)(C)C)cc2)[C@@H]2C(=O)N(C)C(=O)[C@@H]21,·,·,?,–,–,18µM
CN(CC(=O)Nc1cccc(F)c1)C(=O)CSc1nc2ccccc2s1,·,·,–,–,–,–
COc1cc(/C=C(\C#N)c2nc3ccc(C)cc3[nH]2)c([N+](=O)[O-])cc1OC,–,–,?,-89,?,–
COc1cc(C(=O)NNC(=O)c2cc(-c3ccccc3)n[nH]2)cc(OC)c1C,·,·,–,-64,?,–
COc1ccc(-c2[nH]ncc2CN2CCN(Cc3cccs3)CC2)cc1F,–,–,?,–,21µM,?
O=C1C[C@@H]2c3c(cccc3CN1Cc1ccccc1F)C[C@@H](O)[C@H]2O,·,·,–,–,·,–
Cc1oc2ccc(O)c(CN3CCOCC3)c2c1C(=O)Nc1cccc(C(F)(F)F)c1,·,·,?,·,·,16µM
CC(CCc1ccc(O)cc1)NCCC(c1ccccc1)c1ccccc1 (stereo not drawn),?,–,5.17µM,–,–,?
Cc1ccccc1NC(=S)NC1CCCC1,7.9µM,8.9µM,–,–,–,–
O=C/C(=C\Nc1ccc(Cl)cn1)c1nc2ccccc2o1,14µM,22µM,?,–,–,?
O=C(COC(=O)c1ccccc1)Nc1cccc(S(=O)(=O)N2CCCCC2)c1,·,·,–,–,–,–
CC(=O)Nc1ccc(-c2ccnc3c2CC(C(=O)Nc2cccc(C(F)(F)F)c2)O3)cc1 (stereo not drawn),·,·,–,–,·,23.1µM
CC[C@H](C)[C@H](NC(=O)[C@@H](NC(=O)CNC(=O)[C@@H](N)CC(C)C)[C@@H](C)O)C(=O)N1CCC[C@H]1C(=O)NCC(=O)O,–,–,·,·,·,·
O=C(NCc1ccco1)c1ccc(Cn2c(SCc3ccccc3F)nc3cccnc32)cc1,·,·,23µM,·,·,?
